Records with an inconclusive call do not appear. Active and inactive are the calls of the source. Calls come from the whole dose curve; as a rule, active = well fitted inhibition curve with a large enough effect; inconclusive = small, poorly fitted or top-dose-only effect; inactive = flat fitted curve, though single readings scatter.
Potency is the fitted concentration of half-maximal effect.

Chain of Ferritin light chain (Equus caballus) (P02791 2-175 limits assumed): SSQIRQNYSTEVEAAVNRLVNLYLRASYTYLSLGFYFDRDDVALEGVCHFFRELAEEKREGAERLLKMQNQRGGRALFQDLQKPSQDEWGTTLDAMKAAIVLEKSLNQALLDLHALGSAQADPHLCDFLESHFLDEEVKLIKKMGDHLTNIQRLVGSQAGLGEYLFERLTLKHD

The target of the test is Ferritin light chain (Equus caballus) (UniProt P02791). Kind of test: Confirmation Assay for Identification of Novel General Anesthetics. Note: nearly all actives have a fitted effect of over 40% in size. The conditions noted are these: apoferritin 1-aminoanthracene fluorescence displacement. The essentials:
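Competitive displacement of profluorescent 1-aminoanthracene from 10 uM horse-spleen apoferritin in 50% saturated 1-AMA/PBS; 10 min RT, fluorescence Ex 380/Em 535. Normalized to free 1-AMA and complex; four-parameter Hill fit.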
Take `Cc1ccc(O)c(Sc2cc(C)ccc2O)c1`: the Potency is 7.94 µM (active).
Regarding `O=C(Nc1ccc(F)c(Cl)c1)N1CCCCCC1`, the Potency was 7.94 µM (active).
In the case of `CC1Cc2ccccc2N1C(=O)COC(=O)c1cccnc1Cl` (stereo not drawn) it was 15.8 µM (active); in that of `Cc1ccccc1Oc1ccccc1N`, 15.8 µM (active).
In the case of `CC(=O)Nc1ccc(C(=O)OCC(=O)NC2CCCCCCC2)cc1` it was 15.8 µM (active); in that of `CCC(CC)C(=O)Nc1ccc(Cl)c(Cl)c1`, 14.1 µM (active).
Regarding `Cc1cc(S(=O)(=O)NCCc2ccccc2)c(C)s1`, the Potency was 15.8 µM (active).
In the case of `O=C(Nc1cccc(Cl)c1)OCc1cnc(Cl)s1`, the Potency is 31.6 µM (active).
Consider `Cc1cc(C)n(-c2ccc(C(=O)NCc3ccc4c(c3)OCO4)cc2)n1`, for which the Potency was 15.8 µM (active).
Turning to `c1cc2c(cc1NC1CCCCCC1)OCO2`, the Potency is 8.91 µM (active).
For the compound `Cc1ccc(OCC(=O)N2CCCCCCC2)cc1C`, the Potency is 35.5 µM (active).
As to `Oc1cccc(Oc2ncc(C(F)(F)F)cc2Cl)c1`, the Potency is 7.94 µM (active).
`N#Cc1ccc(NC(=O)COC(=O)CNC(=O)C2CCCCC2)cc1`: the Potency was 15.8 µM (active).
In the case of `C=C(C)C(=O)OC1(C(F)(F)F)Oc2cc(C)ccc2NC1=O` (stereo not drawn) it was 15.8 µM (active); in that of `c1ccc(CCNc2nc3ccccc3s2)cc1`, 10 µM (active); in that of `O=C1c2ccsc2SCCN1Cc1ccccc1Cl`, 14.1 µM (active).
In the case of `Cc1ccc(Cn2cccc(NC(=O)NCc3ccccc3)c2=O)cc1` it was 7.08 µM (active); in that of `Cc1csc(Nc2ccc(Cl)cc2)n1`, 31.6 µM (active).
